About 83,000 compounds went through this panel and 20% of them were active in at least one assay; those are over-represented in the sample as a whole.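 Activity criterion: percent growth below 10, measured after cells in 96-well plates were exposed to a single compound concentration for 48 hours.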 Values without a mark were called inactive. The source made the active and inactive calls.
What was measured:
Assay in all cases: NCI-60 one-dose screen, 48 h (100 = growth as untreated, 0 = no growth, -100 = all killed)
Settings in all cases: 10 µM unless noted
NCI-H23 lung = test system: NCI-H23 lung
NCI-H226 lung = test system: NCI-H226 lung
NCI-H322M lung = test system: NCI-H322M lung
HOP-62 NSCLC = test system: HOP-62 NSCLC
NCI-H460 lung = test system: NCI-H460 lung
HOP-92 NSCLC = test system: HOP-92 NSCLC
NCI-H522 lung = test system: NCI-H522 lung
A549/ATCC NSCLC = test system: A549/ATCC NSCLC
786-0 renal = test system: 786-0 renal
COLO 205 colon = test system: COLO 205 colon

Row | Compound | growth (NCI-H23 lung) | growth (NCI-H226 lung) | growth (NCI-H322M lung) | growth (HOP-62 NSCLC) | growth (NCI-H460 lung) | growth (HOP-92 NSCLC) | growth (NCI-H522 lung) | growth (A549/ATCC NSCLC) | growth (786-0 renal) | growth (COLO 205 colon)
1 | COc1cccc(/C=C2\Oc3cc(OCCCN4CCCC4)ccc3C2=O)c1 | 88% | 95.4% | 88.2% | 98.1% | 78.4% | 74.1% | 92.2% | 91% | 74.4% | 86.7%
2 | COc1ccc(-c2ccc(-c3ccc(C(=N)N)s3)s2)cc1Cl | 45.4% | 79.3% | 96.8% | 70.9% | -36.5% (active) | 16.5% | 0.287% (active) | -69.8% (active) | 72.3% | -48.4% (active)
3 | COc1cc(C2NN=C3c4ccccc4CCC32)cc(OC)c1OC (stereo not given) | 73.4% | 62.6% | 88% | 82.3% | 91.3% | 62.4% | 81.2% | 42% | 93.9% | 89.3%
4 | COc1cc(NCCCCCN)c2ncccc2c1 | 100% | 112% | 122% | 102% | 117% | 117% | 137% | 105% | 119% | 119%
5 | CCN(CC)CCCC(C)Nc1c2ccc(Cl)cc2nc2cc(OC)c(OC)cc12 (stereo not given) | 21% | 32.3% | 0.383% (active) | 32.3% | -31.6% (active) | -9.58% (active) | 14.9% | 4.12% (active) | 38.6% | -33.6% (active)
6 | Cn1ncc2c(Sc3ccc(Cl)cc3)ncnc21 | 93.6% | 108% | 86.5% | 111% | 92.9% | 25.8% | 21.4% | 93.1% | 98.8% | 90.8%
7 | O=C(Nc1ccc2c(c1)OCCO2)C(=O)c1c[nH]c2ccccc12 | 24.5% | 82.7% | 54.3% | 42.9% | 8.62% (active) | 1.01% (active) | -40.4% (active) | 47.7% | 59.7% | 10.2%
8 | Cc1c(C(=O)/C=C/c2csc3ccccc23)[n+](=O)c2ccccc2n1[O-] | 44.4% | 78.1% | 81.8% | 98.7% | 66.6% | 43.9% | 6.66% (active) | 61.7% | 88.3% | 73.4%
9 | CC(C)(C)n1cc(-c2ccnc(NCCNS(=O)(=O)c3ccc(F)cc3)c2)c(-c2cccc(O)c2)n1 | 58.2% | 50.4% | 72.3% | 78.9% | 29.8% | 58.3% | 50.4% | 47.5% | 26% | -2.98% (active)
10 | Cc1ccc(S(=O)(=O)NC(=O)n2cc(-c3ccncc3)c(-c3ccc(Cl)c(O)c3)n2)cc1 | 108% | 98.6% | 111% | 116% | 111% | 99% | 91.3% | 99.6% | 95.4% | 113%
11 | C=C[C@@H]1C[C@H](O)Cc2c(C)cc(C)cc2N1 | 97.6% | 104% | 117% | 91.5% | 102% | 75.1% | 101% | 98.3% | 98.8% | 106%
12 | Cc1cc(N/N=C/c2nc(-c3ccc(Br)cc3)oc2C)c2cc(Cl)ccc2n1 | 101% | 84.7% | 91.9% | 107% | 12.8% | 72% | 76.5% | 65.5% | 34.1% | 104%
13 | CC(C)(C)N1CCC1C(N)=O (stereo not given) | 86% | 118% | 125% | 96.8% | 104% | 100% | 172% | 99% | 29.6% | 106%
14 | COc1ccc(Nc2nn3c(C)cc(C)nc3c2C(=O)Nc2ccc(C)cc2)c(OC)c1 | 92.7% | 101% | 92.8% | 85.8% | 101% | 87.1% | 88.6% | 93.5% | 90.9% | 98.7%
15 | O=C(CSc1nc2ccccc2[nH]1)Nc1ccc(-c2nc3ccccc3s2)c(Cl)c1 | -32.5% (active) | 40.3% | 64.9% | 10.2% | -4.98% (active) | -11.9% (active) | -9.43% (active) | -33.7% (active) | -72.9% (active) | 19.5%
16 | O=C(CN1CCN(c2cc3c(cc2F)c(=O)c(C(=O)N/N=C/c2ccccc2O)cn3C2CC2)CC1)N/N=C\c1ccccc1O | 28.2% | 36.4% | 25.4% | 24.5% | 0.87% (active) | 52% | 22.6% | 17.8% | 7.83% (active) | 17.4%
17 | COc1ccc(-c2ccc(C)n2-c2ccc(-c3nc4cc(Cl)ccc4s3)cc2)cc1 | 83.4% | 78.7% | 103% | 102% | 99.7% | 133% | 98.8% | 95.5% | 106% | 95.9%
18 | Oc1ccc(Cl)cc1-c1cc(-c2ccc(F)cc2)n[nH]1 | 53.5% | 92.7% | 68.1% | 62.5% | 42.5% | 64.6% | 60.9% | 62% | 85.6% | 81.7%
19 | O=C(Nc1cccc(-n2cc(-c3ccncc3)c(-c3ccc(Cl)c(O)c3)n2)c1)Nc1ccc(Cl)c(Cl)c1 | 13.5% | 24.7% | 40.6% | 34.4% | 6.5% (active) | -20.2% (active) | -6.8% (active) | 4.51% (active) | 30.1% | 30.2%
20 | CC(C)(C)OC(=O)NC(CSCc1ccccc1)C(=O)ON1C(=O)CCC1=O (stereo not given) | 94.3% | 110% | 131% | 105% | 111% | 92.4% | 91.5% | 106% | 114% | 112%
21 | OCCCCCCNc1ncnc2cc(Cl)ccc12 | 95% | 84.1% | 105% | 88.5% | 94.2% | 74.6% | 87.8% | 95.6% | 100% | 103%
22 | COC(=O)c1cc2cc(-c3ccc(OC)cc3)cnc2[nH]1 | 36.8% | 45.1% | 50.4% | 50.3% | 6.52% (active) | 0.19% (active) | -52.2% (active) | 24.9% | 37.1% | 0.277% (active)
23 | COC1=C(OC)C(=O)C(CCCCCCCCCC[P+](c2ccccc2)(c2ccccc2)c2ccccc2)=C(C)C1=O | -8.24% (active) | -19.5% (active) | -17.9% (active) | -19.5% (active) | -52.1% (active) | -47.3% (active) | 2.62% (active) | -4.09% (active) | -57.8% (active) | -93.3% (active)
24 | COc1ccc(-n2c(=S)sc3c(Cl)nc(C)nc32)c(OC)c1 | 31.8% | 100% | 61.9% | 90% | 3.2% (active) | 54.2% | 20.8% | 91.3% | 75.3% | 61.1%
25 | O=C(Nc1ccncc1)C(=O)c1cn(S(=O)(=O)c2ccc(Oc3ccccc3)cc2)c2ccccc12 | 77.5% | 103% | 94.4% | 88% | 72.1% | 71.6% | 87.4% | 71.8% | 89.2% | 107%
26 | Nc1cc2c([nH]c[n+]2CC#CCCl)c(SCC#CCCl)n1 | -72.2% (active) | -42.5% (active) | -66.6% (active) | -62.8% (active) | -7.39% (active) | -39.7% (active) | -90.7% (active) | -7.51% (active) | -86.5% (active) | -48.5% (active)
27 | CCC1=CCC[C@@]2(C)CCC[C@@]3(C)CCCC(C)(C)[C@]1([O-])[O+]32 | 99.7% | 102% | 116% | 104% | 109% | 87.8% | 93.9% | 103% | 97.9% | 112%
